# What was measured:
# Test in all cases: DAPPL (digital affinity profiling via proximity ligation, sequencing); 10 mM Tris-HCl pH 7.5, 50 mM NaCl, 1 mM DTT, 4% glycerol, room temperature, 30 min; GST-TFs on glutathione beads, 16-mer random dsDNA library, 0.1% formaldehyde crosslink after washing; high values mean tight binding
# [1] = target: T1, FLI1 (Homo sapiens, UniProt Q01543 1-452); details: protein: recombinant; tags: N-terminal GST; dsDNA, one strand shown
# T1 sequence: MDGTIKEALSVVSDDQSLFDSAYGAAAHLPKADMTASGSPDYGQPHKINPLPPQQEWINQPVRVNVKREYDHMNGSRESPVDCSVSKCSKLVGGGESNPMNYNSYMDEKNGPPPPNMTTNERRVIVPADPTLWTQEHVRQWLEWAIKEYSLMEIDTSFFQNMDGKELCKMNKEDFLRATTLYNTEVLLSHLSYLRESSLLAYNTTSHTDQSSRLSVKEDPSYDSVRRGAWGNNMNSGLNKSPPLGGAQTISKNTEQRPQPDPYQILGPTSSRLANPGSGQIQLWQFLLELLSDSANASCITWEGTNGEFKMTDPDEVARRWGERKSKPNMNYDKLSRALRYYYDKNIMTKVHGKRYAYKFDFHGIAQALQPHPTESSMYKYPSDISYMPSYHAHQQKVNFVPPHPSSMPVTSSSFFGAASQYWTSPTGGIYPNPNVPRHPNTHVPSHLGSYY
# How it was run: (§1)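 Pools of DNA-barcoded human transcription factors, expressed in yeast as GST fusions on glutathione beads and combined with a tag-only sample, were incubated with 200 nmole of a 16-mer random double-stranded DNA library. Incubation took 30 min at room temperature in Tris/NaCl/DTT/glycerol buffer and was followed by washing, 0.1% formaldehyde crosslinking, proximity ligation (BsaI/T4 ligase, 1 h, 37 °C), PCR amplification and sequencing on an Illumina NextSeq500. Binding signal is the ratio of a hexamer's read frequency for a factor to its frequency for the tag-only sample.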
# [2] = target: T2, ELK1 (Homo sapiens, UniProt P19419 1-428); details: protein: recombinant; tags: N-terminal GST; dsDNA, one strand shown
# T2 sequence: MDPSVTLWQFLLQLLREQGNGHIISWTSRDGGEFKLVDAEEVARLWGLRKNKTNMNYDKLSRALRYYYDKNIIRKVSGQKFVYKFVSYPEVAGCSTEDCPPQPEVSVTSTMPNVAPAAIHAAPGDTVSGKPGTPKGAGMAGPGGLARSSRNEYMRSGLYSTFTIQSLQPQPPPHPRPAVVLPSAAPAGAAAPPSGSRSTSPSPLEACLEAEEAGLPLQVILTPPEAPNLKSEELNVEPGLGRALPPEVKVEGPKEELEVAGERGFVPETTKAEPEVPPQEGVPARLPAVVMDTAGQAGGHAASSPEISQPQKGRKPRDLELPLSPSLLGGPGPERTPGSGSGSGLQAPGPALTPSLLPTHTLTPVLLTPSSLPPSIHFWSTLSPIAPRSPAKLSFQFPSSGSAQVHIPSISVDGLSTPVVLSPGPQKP
# How it was run: as §1
# [3] = target: T3, GABPA (Homo sapiens, UniProt Q06546 1-454); details: protein: recombinant; tags: N-terminal GST; dsDNA, one strand shown
# T3 sequence: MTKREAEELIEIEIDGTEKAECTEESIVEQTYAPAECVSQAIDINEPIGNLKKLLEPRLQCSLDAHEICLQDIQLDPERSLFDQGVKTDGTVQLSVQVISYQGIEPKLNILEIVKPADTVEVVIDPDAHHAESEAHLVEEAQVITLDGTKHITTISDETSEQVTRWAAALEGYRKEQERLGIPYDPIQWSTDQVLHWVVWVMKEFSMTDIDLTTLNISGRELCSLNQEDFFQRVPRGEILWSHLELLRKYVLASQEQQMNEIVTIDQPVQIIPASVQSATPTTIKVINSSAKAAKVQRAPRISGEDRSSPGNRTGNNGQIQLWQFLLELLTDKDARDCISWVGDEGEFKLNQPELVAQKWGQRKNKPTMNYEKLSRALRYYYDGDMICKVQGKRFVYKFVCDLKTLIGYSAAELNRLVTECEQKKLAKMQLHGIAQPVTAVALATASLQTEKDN
# How it was run: as §1
# [4] = target: T4, ERG (Homo sapiens, UniProt P11308 1-479); details: protein: recombinant; tags: N-terminal GST; dsDNA, one strand shown
# T4 sequence: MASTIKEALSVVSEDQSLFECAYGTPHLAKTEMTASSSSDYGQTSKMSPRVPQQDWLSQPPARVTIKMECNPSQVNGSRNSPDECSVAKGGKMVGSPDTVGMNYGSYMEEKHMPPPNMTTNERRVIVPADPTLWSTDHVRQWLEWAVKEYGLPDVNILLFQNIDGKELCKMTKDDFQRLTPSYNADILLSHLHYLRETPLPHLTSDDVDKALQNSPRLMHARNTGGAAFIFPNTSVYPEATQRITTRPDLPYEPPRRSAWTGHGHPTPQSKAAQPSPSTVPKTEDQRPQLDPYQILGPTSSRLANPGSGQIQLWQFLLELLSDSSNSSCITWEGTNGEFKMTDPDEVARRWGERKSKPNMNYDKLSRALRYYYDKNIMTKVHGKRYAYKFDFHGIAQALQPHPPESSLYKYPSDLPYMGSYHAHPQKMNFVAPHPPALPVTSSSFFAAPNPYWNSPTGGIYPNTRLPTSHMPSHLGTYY
# How it was run: as §1
# [5] = target: ELF1 (Homo sapiens, UniProt P32519 1-619); details: protein: recombinant; tags: N-terminal GST; dsDNA, one strand shown
# How it was run: as §1
# [6] = target: T5, EHF (Homo sapiens, UniProt Q9NZC4 1-300); details: protein: recombinant; tags: N-terminal GST; dsDNA, one strand shown
# T5 sequence: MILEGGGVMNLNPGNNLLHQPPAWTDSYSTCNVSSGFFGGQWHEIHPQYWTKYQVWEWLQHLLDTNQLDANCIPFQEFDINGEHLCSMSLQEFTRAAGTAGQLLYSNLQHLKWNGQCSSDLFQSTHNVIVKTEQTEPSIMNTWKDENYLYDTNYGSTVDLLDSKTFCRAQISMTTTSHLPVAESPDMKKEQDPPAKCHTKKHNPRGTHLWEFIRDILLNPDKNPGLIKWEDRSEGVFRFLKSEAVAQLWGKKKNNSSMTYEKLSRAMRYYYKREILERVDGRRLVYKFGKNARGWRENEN
# How it was run: as §1
# [7] = target: SPI1 (Homo sapiens, UniProt P17947 1-270); details: protein: recombinant; tags: N-terminal GST; dsDNA, one strand shown
# How it was run: as §1
# [8] = target: T6, ELK3 (Homo sapiens, UniProt P41970 1-407); details: protein: recombinant; tags: N-terminal GST; dsDNA, one strand shown
# T6 sequence: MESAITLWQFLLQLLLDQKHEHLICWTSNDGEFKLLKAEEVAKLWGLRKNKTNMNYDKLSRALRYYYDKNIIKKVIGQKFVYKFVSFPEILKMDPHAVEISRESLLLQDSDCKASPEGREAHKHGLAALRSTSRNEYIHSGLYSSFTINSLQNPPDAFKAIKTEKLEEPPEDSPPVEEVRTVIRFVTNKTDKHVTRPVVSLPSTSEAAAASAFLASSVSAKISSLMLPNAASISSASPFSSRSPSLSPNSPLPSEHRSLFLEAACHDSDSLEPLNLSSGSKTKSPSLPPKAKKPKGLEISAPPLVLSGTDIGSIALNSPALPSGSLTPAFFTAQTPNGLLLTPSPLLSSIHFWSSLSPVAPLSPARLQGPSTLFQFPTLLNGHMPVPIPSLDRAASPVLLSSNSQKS
# How it was run: as §1
# [9] = target: T7, FEV (Homo sapiens, UniProt Q99581 1-238); details: protein: recombinant; tags: N-terminal GST; dsDNA, one strand shown
# T7 sequence: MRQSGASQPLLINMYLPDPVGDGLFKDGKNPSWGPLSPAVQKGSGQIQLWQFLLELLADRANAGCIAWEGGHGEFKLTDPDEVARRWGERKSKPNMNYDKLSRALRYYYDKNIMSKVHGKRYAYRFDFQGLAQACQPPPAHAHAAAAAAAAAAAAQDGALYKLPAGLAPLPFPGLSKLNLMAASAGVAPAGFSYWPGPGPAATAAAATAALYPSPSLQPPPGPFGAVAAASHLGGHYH
# How it was run: as §1
# [10] = target: ETV5 (Homo sapiens, UniProt P41161 1-510); details: protein: recombinant; tags: N-terminal GST; dsDNA, one strand shown
# How it was run: as §1
# [11] = target: HSF1 (Homo sapiens, UniProt Q00613 1-529); details: protein: recombinant; tags: N-terminal GST; chain copies: 3; dsDNA, one strand shown
# How it was run: as §1
# [12] = target: T8, SPIC (Homo sapiens, UniProt Q8N5J4 1-248); details: protein: recombinant; tags: N-terminal GST; dsDNA, one strand shown
# T8 sequence: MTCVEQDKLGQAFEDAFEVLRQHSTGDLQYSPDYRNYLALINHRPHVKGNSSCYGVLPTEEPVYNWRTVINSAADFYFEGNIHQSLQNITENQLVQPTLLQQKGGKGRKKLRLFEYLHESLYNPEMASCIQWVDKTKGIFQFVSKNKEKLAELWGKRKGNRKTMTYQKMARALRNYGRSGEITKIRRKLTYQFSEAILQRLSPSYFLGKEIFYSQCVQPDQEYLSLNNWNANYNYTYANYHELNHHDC
# How it was run: as §1
# [13] = target: ELF4 (Homo sapiens, UniProt Q99607 1-663); details: protein: recombinant; tags: N-terminal GST; dsDNA, one strand shown
# How it was run: as §1
# [14] = target: T9, ELK4 (Homo sapiens, UniProt P28324-2 1-405); details: protein: recombinant; tags: N-terminal GST; dsDNA, one strand shown
# T9 sequence: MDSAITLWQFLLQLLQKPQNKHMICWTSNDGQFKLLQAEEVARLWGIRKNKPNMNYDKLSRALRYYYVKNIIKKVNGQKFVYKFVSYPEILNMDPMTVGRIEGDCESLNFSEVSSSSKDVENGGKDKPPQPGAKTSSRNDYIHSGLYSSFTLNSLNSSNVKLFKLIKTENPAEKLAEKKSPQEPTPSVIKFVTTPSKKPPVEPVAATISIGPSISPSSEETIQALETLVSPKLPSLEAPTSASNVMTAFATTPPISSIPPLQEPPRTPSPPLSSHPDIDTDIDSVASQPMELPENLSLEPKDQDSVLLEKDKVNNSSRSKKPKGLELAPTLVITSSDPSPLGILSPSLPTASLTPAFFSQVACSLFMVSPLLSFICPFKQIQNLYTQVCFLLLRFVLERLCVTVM
# How it was run: as §1
# [15] = target: T10, ETV2 (Homo sapiens, UniProt O00321 1-342); details: protein: recombinant; tags: N-terminal GST; dsDNA, one strand shown
# T10 sequence: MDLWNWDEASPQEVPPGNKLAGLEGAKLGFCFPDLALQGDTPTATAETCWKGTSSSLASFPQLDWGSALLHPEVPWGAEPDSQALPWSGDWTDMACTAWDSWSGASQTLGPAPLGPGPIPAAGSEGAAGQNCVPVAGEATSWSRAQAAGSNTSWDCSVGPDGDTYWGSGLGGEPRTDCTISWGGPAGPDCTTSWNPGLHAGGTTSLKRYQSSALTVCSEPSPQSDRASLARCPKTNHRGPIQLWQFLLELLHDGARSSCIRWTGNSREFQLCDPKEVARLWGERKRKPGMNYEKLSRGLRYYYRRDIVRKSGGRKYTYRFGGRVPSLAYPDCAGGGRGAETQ
# How it was run: as §1
# [16] = target: T11, ELF3 (Homo sapiens, UniProt P78545 1-371); details: protein: recombinant; tags: N-terminal GST; dsDNA, one strand shown
# T11 sequence: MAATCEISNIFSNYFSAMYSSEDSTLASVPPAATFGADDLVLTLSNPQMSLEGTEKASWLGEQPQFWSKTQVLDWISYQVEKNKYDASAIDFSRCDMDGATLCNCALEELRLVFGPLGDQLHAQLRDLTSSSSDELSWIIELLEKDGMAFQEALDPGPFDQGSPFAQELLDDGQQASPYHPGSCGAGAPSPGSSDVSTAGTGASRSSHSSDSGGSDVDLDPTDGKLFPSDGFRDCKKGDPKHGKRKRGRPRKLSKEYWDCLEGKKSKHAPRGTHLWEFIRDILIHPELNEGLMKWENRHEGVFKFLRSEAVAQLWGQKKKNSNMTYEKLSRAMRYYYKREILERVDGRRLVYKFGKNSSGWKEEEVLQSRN
# How it was run: as §1
# [17] = target: CRX (Homo sapiens, UniProt O43186 1-299); details: protein: recombinant; tags: N-terminal GST; dsDNA, one strand shown
# How it was run: as §1
# [18] = target: ETV1 (Homo sapiens, UniProt P50549 1-477); details: protein: recombinant; tags: N-terminal GST; dsDNA, one strand shown
# How it was run: as §1
# ETV1, sequence (P50549 whole entry): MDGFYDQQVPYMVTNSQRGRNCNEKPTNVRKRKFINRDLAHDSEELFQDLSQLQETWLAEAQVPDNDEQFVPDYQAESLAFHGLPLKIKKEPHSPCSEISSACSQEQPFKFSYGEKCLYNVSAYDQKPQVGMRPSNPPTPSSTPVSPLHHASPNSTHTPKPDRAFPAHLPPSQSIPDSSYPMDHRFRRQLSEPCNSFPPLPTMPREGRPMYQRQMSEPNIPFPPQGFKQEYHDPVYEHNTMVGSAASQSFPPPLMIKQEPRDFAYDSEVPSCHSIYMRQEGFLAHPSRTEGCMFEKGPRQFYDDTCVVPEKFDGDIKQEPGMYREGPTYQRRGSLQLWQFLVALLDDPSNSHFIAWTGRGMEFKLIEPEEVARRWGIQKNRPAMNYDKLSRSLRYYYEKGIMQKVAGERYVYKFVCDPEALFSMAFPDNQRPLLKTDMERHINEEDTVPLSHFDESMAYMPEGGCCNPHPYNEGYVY
# ELF4, sequence (Q99607 whole entry): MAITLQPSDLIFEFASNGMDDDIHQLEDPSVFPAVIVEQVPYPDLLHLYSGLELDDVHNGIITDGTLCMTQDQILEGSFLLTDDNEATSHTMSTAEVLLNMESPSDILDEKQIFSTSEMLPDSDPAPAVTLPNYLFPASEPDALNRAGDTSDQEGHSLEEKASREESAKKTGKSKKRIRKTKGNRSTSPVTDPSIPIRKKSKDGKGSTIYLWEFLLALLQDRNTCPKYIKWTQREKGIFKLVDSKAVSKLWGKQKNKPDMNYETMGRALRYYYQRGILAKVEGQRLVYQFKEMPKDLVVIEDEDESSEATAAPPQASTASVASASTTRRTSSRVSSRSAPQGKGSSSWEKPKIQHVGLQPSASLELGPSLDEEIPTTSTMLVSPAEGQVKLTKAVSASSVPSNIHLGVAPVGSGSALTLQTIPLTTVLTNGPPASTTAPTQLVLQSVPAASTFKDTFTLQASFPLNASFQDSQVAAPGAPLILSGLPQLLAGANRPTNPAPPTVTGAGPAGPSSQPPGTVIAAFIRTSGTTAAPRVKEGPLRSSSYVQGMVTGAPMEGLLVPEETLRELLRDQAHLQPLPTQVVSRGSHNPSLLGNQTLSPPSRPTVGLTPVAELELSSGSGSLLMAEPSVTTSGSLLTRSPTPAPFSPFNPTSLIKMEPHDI
# ELF1, sequence (P32519 whole entry): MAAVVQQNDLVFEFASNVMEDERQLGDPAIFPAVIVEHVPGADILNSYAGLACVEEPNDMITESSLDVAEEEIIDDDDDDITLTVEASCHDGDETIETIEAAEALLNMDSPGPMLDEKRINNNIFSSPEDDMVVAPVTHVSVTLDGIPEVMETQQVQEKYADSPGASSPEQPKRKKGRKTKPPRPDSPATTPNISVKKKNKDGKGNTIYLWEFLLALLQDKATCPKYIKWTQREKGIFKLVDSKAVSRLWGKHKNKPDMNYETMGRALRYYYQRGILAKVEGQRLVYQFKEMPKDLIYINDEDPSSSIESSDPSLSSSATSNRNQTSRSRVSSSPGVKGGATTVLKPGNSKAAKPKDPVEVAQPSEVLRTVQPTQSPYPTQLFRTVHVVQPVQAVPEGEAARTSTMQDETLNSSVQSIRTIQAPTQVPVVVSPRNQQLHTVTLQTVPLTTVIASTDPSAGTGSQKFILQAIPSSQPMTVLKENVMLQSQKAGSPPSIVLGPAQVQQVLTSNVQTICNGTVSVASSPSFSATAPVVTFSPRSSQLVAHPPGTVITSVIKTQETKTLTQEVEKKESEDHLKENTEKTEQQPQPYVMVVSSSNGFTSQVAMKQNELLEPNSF
# CRX, sequence (O43186 whole entry): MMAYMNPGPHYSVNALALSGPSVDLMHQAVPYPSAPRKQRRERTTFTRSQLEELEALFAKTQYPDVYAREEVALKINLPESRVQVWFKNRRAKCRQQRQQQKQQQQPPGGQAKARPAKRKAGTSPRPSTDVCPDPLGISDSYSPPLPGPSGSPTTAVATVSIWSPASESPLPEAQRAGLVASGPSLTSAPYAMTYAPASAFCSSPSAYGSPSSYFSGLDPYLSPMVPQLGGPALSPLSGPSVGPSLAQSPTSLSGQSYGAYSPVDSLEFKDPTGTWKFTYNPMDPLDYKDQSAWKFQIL
# HSF1, sequence (Q00613 whole entry): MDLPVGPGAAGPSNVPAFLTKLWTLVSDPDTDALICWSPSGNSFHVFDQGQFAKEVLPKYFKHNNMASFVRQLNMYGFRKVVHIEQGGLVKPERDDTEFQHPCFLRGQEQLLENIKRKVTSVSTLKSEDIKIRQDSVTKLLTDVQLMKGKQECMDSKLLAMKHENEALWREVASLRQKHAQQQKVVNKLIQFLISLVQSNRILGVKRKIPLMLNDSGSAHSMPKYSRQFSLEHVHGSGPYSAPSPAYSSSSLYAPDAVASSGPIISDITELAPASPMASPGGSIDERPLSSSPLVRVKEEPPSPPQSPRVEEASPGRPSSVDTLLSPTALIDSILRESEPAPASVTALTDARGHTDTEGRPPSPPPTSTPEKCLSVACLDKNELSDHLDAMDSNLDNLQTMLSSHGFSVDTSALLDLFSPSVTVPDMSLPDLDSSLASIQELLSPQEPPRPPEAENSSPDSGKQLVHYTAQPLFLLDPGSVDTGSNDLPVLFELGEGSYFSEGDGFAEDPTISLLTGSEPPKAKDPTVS
# ETV5, sequence (P41161 whole entry): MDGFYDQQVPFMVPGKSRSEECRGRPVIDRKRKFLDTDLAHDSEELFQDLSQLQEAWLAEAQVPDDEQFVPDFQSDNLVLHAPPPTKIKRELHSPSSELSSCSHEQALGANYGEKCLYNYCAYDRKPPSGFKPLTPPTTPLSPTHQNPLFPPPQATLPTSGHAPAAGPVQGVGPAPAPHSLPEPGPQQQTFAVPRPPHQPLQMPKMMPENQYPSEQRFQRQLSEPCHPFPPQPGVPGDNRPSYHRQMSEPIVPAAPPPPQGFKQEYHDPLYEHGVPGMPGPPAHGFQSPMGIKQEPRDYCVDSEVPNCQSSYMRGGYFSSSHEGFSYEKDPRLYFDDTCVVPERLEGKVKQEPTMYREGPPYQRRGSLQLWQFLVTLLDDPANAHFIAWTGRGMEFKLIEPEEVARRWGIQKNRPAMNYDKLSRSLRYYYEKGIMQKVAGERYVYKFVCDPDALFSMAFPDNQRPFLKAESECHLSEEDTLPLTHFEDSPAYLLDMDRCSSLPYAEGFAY
sequence,measurement,setting,value
TTACTG,binding signal,[1],"1.11 fold enrichment (6-mer frequency, TF over GST control)"
same,binding signal,[2],"1.12 fold enrichment (6-mer frequency, TF over GST control)"
same,binding signal,[3],"1.08 fold enrichment (6-mer frequency, TF over GST control)"
same,binding signal,[4],"1.14 fold enrichment (6-mer frequency, TF over GST control)"
same,binding signal,[5],"1.09 fold enrichment (6-mer frequency, TF over GST control)"
same,binding signal,[6],"1.18 fold enrichment (6-mer frequency, TF over GST control)"
same,binding signal,[7],"1.05 fold enrichment (6-mer frequency, TF over GST control)"
same,binding signal,[8],"1.03 fold enrichment (6-mer frequency, TF over GST control)"
same,binding signal,[9],"1.04 fold enrichment (6-mer frequency, TF over GST control)"
same,binding signal,[10],"1.15 fold enrichment (6-mer frequency, TF over GST control)"
same,binding signal,[11],"1.52 fold enrichment (6-mer frequency, TF over GST control)"
same,binding signal,[12],"1.18 fold enrichment (6-mer frequency, TF over GST control)"
same,binding signal,[13],"1.11 fold enrichment (6-mer frequency, TF over GST control)"
same,binding signal,[14],"1.16 fold enrichment (6-mer frequency, TF over GST control)"
same,binding signal,[15],"1.12 fold enrichment (6-mer frequency, TF over GST control)"
same,binding signal,[16],"1.21 fold enrichment (6-mer frequency, TF over GST control)"
same,binding signal,[17],"1.84 fold enrichment (6-mer frequency, TF over GST control)"
same,binding signal,[18],"1.01 fold enrichment (6-mer frequency, TF over GST control)"

# — PMC7862700, “An all-to-all approach to the identification of sequence-specific readers for epigenetic DNA modifications on cytosine”
